Screening data from PubChem.
The sample as a whole holds a higher share of hits than the screen did.
Pf Dd2 inh: inhibitors of Plasmodium falciparum Dd2 growth; 120,000 compounds, 4.3% hits; Potency, µM (top dose mostly 28.9 µM), for inactives: top-dose activity, negative = inhibition, actives largely listed as inhibitors; P. falciparum Dd2 growth, SYBR Green, 72 h; active means well fitted inhibition curve with a large enough effect;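 further: plate controls were DMSO vehicle for no effect and reference drug for full effect; nearly all actives have a fitted effect of over 65% in size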
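Infected erythrocytes (Dd2, 0.3% parasitemia, 2.5% hematocrit final) are added to compound in RPMI-1640/Albumax II medium, grown 72 h at 37C in low oxygen, then lysed with saponin/Triton-X containing SYBR Green and read by fluorescence.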
* marks the source's active call; other numbers are inactive results; [ ] = another dose, or the depositor's remark. Potency means the concentration at half of the fitted maximal effect.

Results for OCC1(O)CCCN(Cc2cnc(NCc3ccccc3)nc2)C1 (stereo not given) ?
Pf Dd2 inh: -5.1%

Results for CCn1nnc2cc(C(=O)Nc3cccc(C(F)(F)F)c3)ccc21 ?
Pf Dd2 inh: -5.4%

What do the screens show for `Cc1ccc(-c2cc(C(=O)NCc3cnn(C)c3C)c3cc(Br)ccc3n2)cc1`?
Pf Dd2 inh: 11.2µM*

How did O=C(COc1ccccc1)N(Cc1cccnc1)c1nc2c(F)cc(F)cc2s1 do in these assays?
Pf Dd2 inh: -8.0%

What do the screens show for `COc1ccc(C(=O)N2CCC(Cc3nc(-c4cnccn4)no3)CC2)cc1OC`?
Pf Dd2 inh: inactive

What do the screens show for `NCc1cccc(-c2ccc3c(c2)C(=O)N2CC[C@H](NC(=O)c4cccc(F)c4)[C@H]2C(=O)N3)c1`?
Pf Dd2 inh: inactive

Results for COC(=O)[C@H](NC(=O)[C@@H]1C[C@H](NC(=O)Nc2ccc(F)cc2F)CN1C(=O)CSC)C(C)C ?
Pf Dd2 inh: -7.2%

What do the screens show for `CCCn1cc(S(=O)(=O)c2ccc(C)c(C)c2)c(=O)c2cc(F)c(N3CCC(C)CC3)cc21`?
Pf Dd2 inh: -9.6%

Results for COc1ccccc1NC(=O)Cn1nc2n(c1=O)CCCCC2 ?
Pf Dd2 inh: -22.9%

How did O=C(C1CC1)N1CCCN(Cc2ccc3c(c2)OCO3)c2ccccc21 do in these assays?
Pf Dd2 inh: 8.91µM*

What do the screens show for `Cc1cccc(OCC(=O)N2CC(c3nnc(C(C)C)o3)C3(CCOCC3)C2)c1` (stereo not given)?
Pf Dd2 inh: 7.5%

What do the screens show for `COCCOC(=O)C1=C(C)N=C2SC=C(CC(=O)NCc3cccc(F)c3)N2C1c1ccccc1` (stereo not given)?
Pf Dd2 inh: -18.0%

How did COC1CN(c2ccc(C)cc2)C12CCN(C(=O)c1sc(C)nc1C)CC2 (stereo not given) do in these assays?
Pf Dd2 inh: -14.8%

How did COc1ccc(C(=O)N2CCC(Cc3nc(-c4ccccc4)no3)CC2)cc1F do in these assays?
Pf Dd2 inh: inactive

Results for CCCc1noc(-c2cn(C3CCN(C(=O)c4cccc(N(C)C)c4)CC3)nn2)n1 ?
Pf Dd2 inh: 3.55µM*

How did C1=C(c2cc(-c3ccncc3)cn3cncc23)CCOC1 do in these assays?
Pf Dd2 inh: inactive

What do the screens show for `CSCC(=O)N1CCC2(CCN(Cc3cccc(F)c3)CC2)C(CO)C1` (stereo not given)?
Pf Dd2 inh: 11.6%

What do the screens show for `O=C(O)c1cccc(C2CCCN(C(=O)Cc3cc(F)c(F)c(F)c3)C2)c1` (stereo not given)?
Pf Dd2 inh: -26.6%

How did O[C@@H]1C[C@@H](c2nc(-c3ccc4c(c3)OCO4)no2)N(Cc2cccc(OC(F)(F)F)c2)C1 do in these assays?
Pf Dd2 inh: -10.0%

Results for CO[C@H]1[C@H](NC(=O)CCc2cccnc2)c2ccccc2C12CCNCC2 ?
Pf Dd2 inh: -25.6%

What do the screens show for `C[C@@H]1C(=O)O[C@H]2[C@H]1CC[C@@]1(C)Cc3sc(Nc4ccc(C(=O)O)cc4)nc3[C@@H](C)[C@H]21`?
Pf Dd2 inh: -25.9%[44.1 µM]

Results for N#Cc1ccc(CN2C[C@@H](CO)[C@H](NC(=O)c3ccccc3)C2)cc1 ?
Pf Dd2 inh: -23.1%

How did CN(C(=O)Nc1ccc(Cl)cc1)C1CCCc2ccccc21 (stereo not given) do in these assays?
Pf Dd2 inh: -11.6%[44.1 µM]

How did C=CCCC(CN1CCCC1)Oc1ccc(C(=O)NCC)cn1 (stereo not given) do in these assays?
Pf Dd2 inh: 3.16µM*

What do the screens show for `COc1ccc([S+](=O)([O-])c2nnn3c2nc(NCc2ccc(F)cc2)c2ccccc23)cc1`?
Pf Dd2 inh: -28.1%

What do the screens show for `O=C(c1cccnc1)N1CCC(Oc2cccc(F)c2)C1` (stereo not given)?
Pf Dd2 inh: -15.7%

What do the screens show for `COCCN1C(=O)c2ccccc2C(C(=O)Nc2cc(C)ccn2)C12CCCCC2` (stereo not given)?
Pf Dd2 inh: 12.6µM*

Results for COc1cc(NC(=O)Cn2c(-c3cnccn3)nc(C)c(CCO)c2=O)cc(OC)c1 ?
Pf Dd2 inh: inactive

Results for O=C(NCCCc1ccccc1)C1(CCO)CCN(c2ncccn2)C1 (stereo not given) ?
Pf Dd2 inh: inactive

Results for CCCCN(C)C(=O)c1cc(-c2ccc(C)cc2)cn1CC ?
Pf Dd2 inh: -19.2%

Results for COc1ccc(-c2cn3c(n2)sc2cc(C(=O)NCCCN4CCCCCC4)ccc23)cc1 ?
Pf Dd2 inh: 8.91µM*

Results for O=C(NCCc1ccccc1)[C@@H]1C[C@@H](c2ccc(F)cc2)N([S+](=O)([O-])c2cccnc2)C1 ?
Pf Dd2 inh: inactive

Results for Cc1noc(C)c1-c1cc(-c2cccc(O)c2)cn2cncc12 ?
Pf Dd2 inh: 11.2µM*

What do the screens show for `CC(=O)Nc1ccc(CN2CCC(c3nc4ccc(F)cc4c(=O)[nH]3)CC2)cc1`?
Pf Dd2 inh: -22.9%

Results for CCCCOc1ccc(C2c3c(-c4ccccc4O)n[nH]c3C(=O)N2Cc2ccncc2)cc1OC (stereo not given) ?
Pf Dd2 inh: 7.08µM*

Results for CC(C)CN1C(=O)c2ccccc2C(C(=O)Nc2ccc(C(N)=O)cc2)C12CCCCC2 (stereo not given) ?
Pf Dd2 inh: 12.6µM*

Results for COc1cc(SC)ccc1C(=O)N[C@H]1CCN2C(=O)N(c3cccc(SC)c3)C(=O)[C@@H]2C1 ?
Pf Dd2 inh: -20.1%

What do the screens show for `COc1ccc(C2=NOC3(CCCN([S+](=O)([O-])c4cccs4)C3)C2)cc1` (stereo not given)?
Pf Dd2 inh: -7.6%

What do the screens show for `Cn1nccc1C(=O)N1CCCCCCNC(=O)CC1c1ccccc1` (stereo not given)?
Pf Dd2 inh: -16.0%

How did O=C(NC1CC1)C1CCN(C(=O)N2CC3CC(C2)[C@H]2CCCC(=O)N2C3)CC1 (stereo not given in full) do in these assays?
Pf Dd2 inh: -11.5%

How did O=C(Cn1ccn2nc(-c3ccccc3)c(CO)c2c1=O)N1CCN(c2ccccc2F)CC1 do in these assays?
Pf Dd2 inh: -1.2%

What do the screens show for `COCC(=O)N[C@H]1C[C@@H](CO)N(Cc2ccccn2)C1`?
Pf Dd2 inh: 59.0%

Results for CCn1nccc1C(=O)N1CCC(N2C[C@H](O)C[C@H]2C(=O)NC2CCCCC2)CC1 ?
Pf Dd2 inh: -16.7%

How did CSc1cccc(NC(=O)Nc2cccc(-c3ccc(N4CCCC4)nn3)c2)c1 do in these assays?
Pf Dd2 inh: -0.1%

Results for COc1cccc(C(=O)NCC2CCCN(Cc3cnn(C)c3C)C2)c1OC (stereo not given) ?
Pf Dd2 inh: -4.5%

How did Cc1noc(C)c1S(=O)(=O)N(C)Cc1cccc(C(F)(F)F)c1 do in these assays?
Pf Dd2 inh: inactive

How did CC(C)NC(=O)C[C@@H]1O[C@H](CNC(=O)NC(C)C)[C@@H](O)[C@H]1O do in these assays?
Pf Dd2 inh: 24.3%[44.1 µM]

How did COc1ccc(-c2noc(CN(C(=O)c3ccccc3Cl)C(C)C)n2)cc1 do in these assays?
Pf Dd2 inh: -3.7%

Results for COc1ccc(-c2cn3nc(N4CCCC(C(=O)Nc5cccc(Cl)c5C)C4)sc3n2)cc1 (stereo not given) ?
Pf Dd2 inh: -10.5%

How did CCn1ccc2cc(S(=O)(=O)N3CCC(C(=O)NCCc4ccc(SC)cc4)CC3)ccc21 do in these assays?
Pf Dd2 inh: 8.91µM*

Results for COc1ccccc1C(=O)N1CCCN(Cc2ccc3c(c2)OCO3)c2ccccc21 ?
Pf Dd2 inh: inactive

What do the screens show for `CCCCS(=O)(=O)N1C[C@@H](COC)[C@H](C(N)=O)C1`?
Pf Dd2 inh: -5.9%

Results for O=C1[C@H]2CN(Cc3ccc(Cl)cc3)C[C@H]2C(=O)N1CCc1ccccc1 ?
Pf Dd2 inh: -13.3%

Results for COc1ccc(NC(=O)Cn2cc(C(=O)C3CC3)c3ccccc32)cc1 ?
Pf Dd2 inh: 0.0%

Results for O=C(NCc1nnc2cc(-c3nc(C4CC4)no3)ccn12)C1CCCCC1 ?
Pf Dd2 inh: inactive
